Assay results reported in PubChem BioAssay (NCI).
Values joined by “and” are separate entries in the source; they are usually repeats but may differ in a detail not shown here. Equal entries are not always repeated. The panel holds about 83,000 compounds, 20% with a hit somewhere; the sample as a whole holds those more often.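 Cell lines were cultured in 96-well plates, exposed to a single compound concentration, and assessed for percent growth 48 hours later.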 Active and inactive are the calls of the source. The calls were made as follows: active = growth percent below 10; inactive = the rest.

Experiments:
Experiment in all cases: NCI-60 one-dose screen, 48 h (100 = growth as untreated, 0 = no growth, -100 = all killed)
Conditions in all cases: 10 µM unless noted
HCT-15 colon = system: HCT-15 colon
HT29 colon = system: HT29 colon
SNB-75 CNS = system: SNB-75 CNS
SNB-19 CNS = system: SNB-19 CNS
U251 CNS = system: U251 CNS
PC-3 prostate = system: PC-3 prostate
SK-MEL-5 melanoma = system: SK-MEL-5 melanoma
UACC-62 melanoma = system: UACC-62 melanoma
LOX IMVI melanoma = system: LOX IMVI melanoma
SK-MEL-28 melanoma = system: SK-MEL-28 melanoma
SK-MEL-2 melanoma = system: SK-MEL-2 melanoma
EKVX NSCLC = system: EKVX NSCLC
SN12C renal = system: SN12C renal
UO-31 renal = system: UO-31 renal
TK-10 renal = system: TK-10 renal
ACHN renal = system: ACHN renal
CAKI-1 renal = system: CAKI-1 renal
A498 renal = system: A498 renal
CCRF-CEM leukemia = system: CCRF-CEM leukemia
HL-60(TB) leukemia = system: HL-60(TB) leukemia

Measured: growth

O=C(O)C(O)c1ccc(Cl)cc1 (configuration not stated)
inactive: HCT-15 colon 102% | HT29 colon 116% and 104% | SNB-75 CNS 100% and 112% | SNB-19 CNS 106% and 108% | U251 CNS 106% and 100% | PC-3 prostate 92.7% and 103% | SK-MEL-5 melanoma 81.4% and 106% | UACC-62 melanoma 103% and 106% | LOX IMVI melanoma 101% and 106% | SK-MEL-28 melanoma 106% and 109% | SK-MEL-2 melanoma 106% and 118% | EKVX NSCLC 102% and 120% | SN12C renal 100% and 107% | UO-31 renal 99.6% and 87.7% | TK-10 renal 99% and 105% | ACHN renal 112% and 108% | CAKI-1 renal 97.6% and 104% | A498 renal 102% and 106% | CCRF-CEM leukemia 106%

CC12CCC3C(CCC4CC(O)CCC43C)C1CCC2=O (configuration not stated)
inactive: HCT-15 colon 91.4% | HT29 colon 102% | SNB-75 CNS 109% | SNB-19 CNS 112% | U251 CNS 95.9% | PC-3 prostate 99.6% | SK-MEL-5 melanoma 101% | UACC-62 melanoma 98.9% | LOX IMVI melanoma 92% | SK-MEL-28 melanoma 189% | SK-MEL-2 melanoma 91.7% | EKVX NSCLC 73.4% | SN12C renal 102% | UO-31 renal 94.1% | TK-10 renal 108% | ACHN renal 109% | CAKI-1 renal 81.5% | A498 renal 162% | HL-60(TB) leukemia 92.3% | CCRF-CEM leukemia 107%

CC[CH2][Sn]([Cl])([Cl])[CH2]CC.Oc1ccccc1C=NCCN=Cc1ccccc1O
active: A498 renal 7.69% and -34% | CCRF-CEM leukemia 2.05% and 0.18%
inactive: HCT-15 colon 59.8% and 60.4% | HT29 colon 79.1% and 58.3% | SNB-75 CNS 50.7% | SNB-19 CNS 79.2% and 67.5% | PC-3 prostate 84.9% and 70.9% | SK-MEL-5 melanoma 60.1% and 50% | UACC-62 melanoma 39.8% and 32.3% | SK-MEL-28 melanoma 48.3% and 45.7% | SK-MEL-2 melanoma 34.1% and 13.1% | EKVX NSCLC 85.2% and 75.2% | SN12C renal 52.2% and 58.8% | UO-31 renal 53.9% and 32.8% | ACHN renal 47.8% and 29.3% | CAKI-1 renal 50.4% and 33.6%
26% (inactive) and -21.6% (active): U251 CNS
17.6% (inactive) and -44.9% (active): TK-10 renal
7.92% (active) and 64.9% (inactive): HL-60(TB) leukemia
17.4% (inactive) and -11.1% (active): LOX IMVI melanoma

CC[C@H](C)[C@H](NC(=O)[C@H]1CCCCN1C)C(=O)N(C)[C@H](C(=O)NC12CC(C(=O)N[C@@H](Cc3ccccc3)C[C@H](C)C(=O)OC)(C1)C2)C(C)C
inactive: HCT-15 colon 101% | HT29 colon 87.3% | SNB-75 CNS 92.7% | SNB-19 CNS 100% | U251 CNS 96.7% | PC-3 prostate 100% | SK-MEL-5 melanoma 101% | UACC-62 melanoma 102% | LOX IMVI melanoma 92.1% | SK-MEL-28 melanoma 110% | SK-MEL-2 melanoma 89.3% | EKVX NSCLC 102% | SN12C renal 99% | UO-31 renal 95.1% | TK-10 renal 98.4% | ACHN renal 106% | CAKI-1 renal 95.9% | A498 renal 112% | CCRF-CEM leukemia 103%

CCCn1cc2c3c(cccc31)[C@H]1C[C@@H](C)CN(C)[C@@H]1C2
inactive: HCT-15 colon 84.1% | HT29 colon 45% | SNB-75 CNS 58.2% | SNB-19 CNS 91.2% | U251 CNS 86.7% | PC-3 prostate 72.3% | SK-MEL-5 melanoma 113% | UACC-62 melanoma 93.2% | LOX IMVI melanoma 88.5% | SK-MEL-28 melanoma 97.7% | SK-MEL-2 melanoma 134% | EKVX NSCLC 94.9% | SN12C renal 81.6% | UO-31 renal 36.1% | TK-10 renal 96.8% | ACHN renal 94.6% | CAKI-1 renal 83.8% | A498 renal 71.3% | CCRF-CEM leukemia 86.9%

O=C(Cc1ccccc1)NC(O)C(Cl)(Cl)Cl (configuration not stated)
inactive: HCT-15 colon 118% | HT29 colon 99.3% | SNB-75 CNS 86.1% | SNB-19 CNS 95% | U251 CNS 99.9% | PC-3 prostate 106% | SK-MEL-5 melanoma 105% | UACC-62 melanoma 97.9% | LOX IMVI melanoma 101% | SK-MEL-28 melanoma 110% | SK-MEL-2 melanoma 105% | EKVX NSCLC 124% | SN12C renal 99.3% | UO-31 renal 93.8% | TK-10 renal 99.8% | ACHN renal 120% | CAKI-1 renal 108% | A498 renal 104% | HL-60(TB) leukemia 101% | CCRF-CEM leukemia 106%

CC1OC(=O)C(C(C)C)NC(=O)C(C(C)C)OC(=O)C(C(C)C)NC(=O)C(C)OC(=O)C(C(C)C)NC(=O)C(C(C)C)OC(=O)C(C(C)C)NC(=O)C(C)OC(=O)C(C(C)C)NC(=O)C(C(C)C)OC(=O)C(C(C)C)NC1=O (configuration not stated)
inactive: TK-10 renal 24.6%
active: HCT-15 colon -3.27% | HT29 colon -32.3% | SNB-75 CNS -18.5% | SNB-19 CNS -17% | U251 CNS -41.9% | PC-3 prostate -49.8% | SK-MEL-5 melanoma -74.5% | UACC-62 melanoma 5.04% | LOX IMVI melanoma -26.4% | SK-MEL-28 melanoma -28.8% | SK-MEL-2 melanoma -22.4% | EKVX NSCLC -23.9% | SN12C renal 3.04% | UO-31 renal 6.58% | ACHN renal -16.5% | CAKI-1 renal -5.02% | A498 renal -53.2% | HL-60(TB) leukemia -44.6% | CCRF-CEM leukemia -20.1%

CC[C@H](C)[C@H](NC(=O)[C@H]1CCCCN1C)C(=O)N(C)[C@H](C[C@@H](OC(C)=O)c1cccc(C(=O)N[C@@H](Cc2ccccc2)C[C@H](C)C(=O)OC)n1)C(C)C
inactive: SNB-75 CNS 23.5% | SNB-19 CNS 33.1% | U251 CNS 14.3% | PC-3 prostate 18.9% | UACC-62 melanoma 38.6% | LOX IMVI melanoma 14.6% | SK-MEL-28 melanoma 62.8% | SK-MEL-2 melanoma 22.1% | EKVX NSCLC 53.4% | SN12C renal 29.8% | UO-31 renal 40.7% | TK-10 renal 34.4% | ACHN renal 24.6% | CAKI-1 renal 25.4% | CCRF-CEM leukemia 14.4%
active: HCT-15 colon 8.45% | HT29 colon -5.46% | SK-MEL-5 melanoma -14.5% | A498 renal -5.01%

O=C(NCCCN1CC1)Nc1cccc2ccccc12
inactive: HCT-15 colon 106% and 100% | HT29 colon 83.9% | SNB-75 CNS 105% and 102% | SNB-19 CNS 88.5% and 95% | U251 CNS 87% and 86.6% | PC-3 prostate 87.8% and 89.7% | SK-MEL-5 melanoma 107% and 93.3% | UACC-62 melanoma 98% and 105% | LOX IMVI melanoma 95.6% and 78.4% | SK-MEL-28 melanoma 107% and 115% | SK-MEL-2 melanoma 97.1% and 97.9% | EKVX NSCLC 109% and 103% | SN12C renal 94.4% and 97.5% | UO-31 renal 97.7% and 83.7% | TK-10 renal 103% and 93.3% | ACHN renal 93% and 87.6% | CAKI-1 renal 95.8% and 85.1% | A498 renal 124% and 86.9% | HL-60(TB) leukemia 107% | CCRF-CEM leukemia 108% and 86.3%

O=CC1(c2ccccc2)CCN(Cc2ccccc2)CC1
inactive: HCT-15 colon 103% | HT29 colon 107% | SNB-75 CNS 102% | SNB-19 CNS 109% | U251 CNS 101% | PC-3 prostate 98.1% | SK-MEL-5 melanoma 110% | UACC-62 melanoma 105% | LOX IMVI melanoma 82.8% | SK-MEL-28 melanoma 112% | SK-MEL-2 melanoma 117% | EKVX NSCLC 101% | SN12C renal 107% | UO-31 renal 83.9% | TK-10 renal 115% | ACHN renal 112% | CAKI-1 renal 97.9% | HL-60(TB) leukemia 97.8% | CCRF-CEM leukemia 102%

CC1(C)N(Nc2ccccc2)C(=O)C2CCCN21 (configuration not stated)
inactive: HCT-15 colon 44.5% | HT29 colon 65.7% | SNB-75 CNS 50.7% | SNB-19 CNS 95.4% | U251 CNS 85.2% | SK-MEL-5 melanoma 97.5% | UACC-62 melanoma 21.7% | SK-MEL-28 melanoma 79% | SK-MEL-2 melanoma 84% | EKVX NSCLC 74.4% | SN12C renal 91.5% | UO-31 renal 32.2% | ACHN renal 21% | A498 renal 96.5% | CCRF-CEM leukemia 18.5%
active: PC-3 prostate 9.48% | LOX IMVI melanoma 6.21% | CAKI-1 renal 6.09% | HL-60(TB) leukemia -31.4%

CCCC1CCCCC12C(=O)NC(=O)NC2=O (configuration not stated)
inactive: HCT-15 colon 94.3% and 106% | HT29 colon 97.2% and 94.3% | SNB-75 CNS 100% and 87.2% | SNB-19 CNS 96.2% and 110% | U251 CNS 97.8% and 102% | PC-3 prostate 104% and 101% | SK-MEL-5 melanoma 95.5% and 103% | UACC-62 melanoma 98.2% and 109% | LOX IMVI melanoma 97% and 97.1% | SK-MEL-28 melanoma 103% and 114% | SK-MEL-2 melanoma 105% and 99.8% | EKVX NSCLC 85.6% | SN12C renal 101% and 106% | UO-31 renal 84.3% and 87.9% | ACHN renal 104% and 106% | CAKI-1 renal 94.8% and 99.6% | A498 renal 70.3% and 102% | HL-60(TB) leukemia 121% and 94.2% | CCRF-CEM leukemia 109% and 101%

CCN1C(=O)CC(=O)N(CC)C1=S
inactive: HCT-15 colon 96.4% | HT29 colon 92.1% | SNB-75 CNS 72.4% | SNB-19 CNS 101% | U251 CNS 105% | PC-3 prostate 100% | SK-MEL-5 melanoma 96.8% | UACC-62 melanoma 95.5% | LOX IMVI melanoma 100% | SK-MEL-28 melanoma 105% | SK-MEL-2 melanoma 97% | EKVX NSCLC 108% | SN12C renal 99.3% | UO-31 renal 91.7% | ACHN renal 101% | CAKI-1 renal 76.8% | A498 renal 94.6% | HL-60(TB) leukemia 68.7% | CCRF-CEM leukemia 94.8%
